Results filed as inconclusive are left out. Calls of active or inactive are those of the source. How the source made its calls: active means hit-call score of the fitted dose curve at least 0.9, where 1 is the maximum; inconclusive means response in the unintended direction; inactive means score below 0.9.
Key:
[1] = biological target: sheep Cyclooxygenase-1 (Cox1), PTGS1 (gene 443551) (UniProt P05979); test: NVS_ENZ_oCOX1: NovaScreen (NVS) Enzymatic Assay for sheep Cyclooxygenase-1 (Cox1) (AID 2283239);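 further: actives reduce cyclooxygenase activity so potencies are for inhibitors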
Method in brief: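 Ovine seminal vesicle extract; absorbance (colorimetric) enzyme read-out at 0.66 h post-dose. Primary: single conc 25 uM, duplicate. Follow-up: concentration series on actives. Activity = signal loss vs DMSO baseline.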

[2] = biological target: human Protein Tyrosine Phosphatase Non-receptor Type 9 (PTPN9), PTPN9 (gene 5780) (UniProt P43378); test: NVS_ENZ_hPTPN9: NovaScreen (NVS) Enzymatic Assay for human Protein Tyrosine Phosphatase Non-receptor Type 9 (PTPN9) (AID 2283209)
Method in brief: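 Sf9-expressed enzyme in a cell-free assay, fluorescence read 1.33 h after dosing with mobility-shift separation of substrate and product. Tested at 25 uM in duplicate, then up to 50 uM; signal loss versus DMSO.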

[3] = biological target: sheep Cyclooxygenase-2 (Cox2), PTGS2 (gene 443460) (UniProt P79208); test: NVS_ENZ_oCOX2: NovaScreen (NVS) Enzymatic Assay for sheep Cyclooxygenase-2 (Cox2) (AID 2283231)
Method in brief: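 Colorimetric absorbance read-out of COX activity, taken 0.66 hour post-dosing, using native protein from sheep placenta. Single-concentration duplicate screen (25 uM), then singleton concentration-response up to 50 uM for actives.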

[4] = biological target: human Vascular Endothelial Growth Factor Receptor 1 (VEGFR1), FLT1 (gene 2321) (UniProt P17948); test: NVS_ENZ_hVEGFR1: NovaScreen (NVS) Enzymatic Assay for human Vascular Endothelial Growth Factor Receptor 1 (VEGFR1) (AID 2283226)
Method in brief: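 Cell-free assay of recombinant human VEGFR1 kinase with substrate, measured 1 h after dosing; fluorescence with electrophoretic mobility-shift separation of substrate and product, referenced to DMSO; primary screen at 25 uM in duplicate, actives then run in concentration series.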

[5] = biological target: rabbit Imidazoline 2 Central (I2C), CKB (gene 100009085) (UniProt P00567); test: NVS_ENZ_rabI2C: NovaScreen (NVS) Enzymatic Assay for rabbit Imidazoline 2 Central (I2C) (AID 2283228)
Method in brief: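 Rabbit brain membranes, cell-free; readout by filter-based scintillation counting 1.5 hours after dosing, loss of signal vs DMSO. Initial duplicate test at 25 uM, then concentration-response with 50 uM top concentration.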

[6] = biological target: bovine Dopamine Receptor (DR), Non-selective Binding, DRD1 (gene 281125) (UniProt Q95136); test: NVS_GPCR_bDR_NonSelective: NovaScreen (NVS) G Protein-Coupled Receptor Assay for bovine Dopamine Receptor (DR), Non-selective Binding (AID 2283241)
Method in brief: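 Bovine striatal membranes; radioligand displacement read by filtration and scintillation counting 1 h after dosing, loss of signal vs DMSO. Screened in duplicate at 25 uM, then concentration-response for hits.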

sheep Cyclooxygenase-1 (Cox1), PTGS1 (gene 443551), sequence (P05979 whole entry, looked up): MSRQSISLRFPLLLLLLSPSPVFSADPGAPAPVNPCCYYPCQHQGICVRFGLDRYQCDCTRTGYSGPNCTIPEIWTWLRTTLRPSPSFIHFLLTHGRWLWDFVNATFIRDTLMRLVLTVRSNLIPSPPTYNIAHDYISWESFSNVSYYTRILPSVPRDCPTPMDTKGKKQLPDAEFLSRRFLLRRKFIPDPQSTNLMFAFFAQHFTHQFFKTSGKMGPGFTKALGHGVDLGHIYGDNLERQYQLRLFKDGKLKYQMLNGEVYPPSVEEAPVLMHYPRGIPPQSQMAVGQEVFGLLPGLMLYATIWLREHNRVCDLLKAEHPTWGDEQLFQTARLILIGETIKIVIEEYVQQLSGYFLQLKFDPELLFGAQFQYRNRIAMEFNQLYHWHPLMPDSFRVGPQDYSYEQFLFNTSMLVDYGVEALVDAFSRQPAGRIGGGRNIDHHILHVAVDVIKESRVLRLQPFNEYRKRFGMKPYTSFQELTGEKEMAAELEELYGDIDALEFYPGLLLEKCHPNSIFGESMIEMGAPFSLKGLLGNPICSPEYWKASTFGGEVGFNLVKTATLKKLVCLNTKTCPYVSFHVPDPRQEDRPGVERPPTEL
human Protein Tyrosine Phosphatase Non-receptor Type 9 (PTPN9), PTPN9 (gene 5780), sequence (P43378 whole entry, looked up): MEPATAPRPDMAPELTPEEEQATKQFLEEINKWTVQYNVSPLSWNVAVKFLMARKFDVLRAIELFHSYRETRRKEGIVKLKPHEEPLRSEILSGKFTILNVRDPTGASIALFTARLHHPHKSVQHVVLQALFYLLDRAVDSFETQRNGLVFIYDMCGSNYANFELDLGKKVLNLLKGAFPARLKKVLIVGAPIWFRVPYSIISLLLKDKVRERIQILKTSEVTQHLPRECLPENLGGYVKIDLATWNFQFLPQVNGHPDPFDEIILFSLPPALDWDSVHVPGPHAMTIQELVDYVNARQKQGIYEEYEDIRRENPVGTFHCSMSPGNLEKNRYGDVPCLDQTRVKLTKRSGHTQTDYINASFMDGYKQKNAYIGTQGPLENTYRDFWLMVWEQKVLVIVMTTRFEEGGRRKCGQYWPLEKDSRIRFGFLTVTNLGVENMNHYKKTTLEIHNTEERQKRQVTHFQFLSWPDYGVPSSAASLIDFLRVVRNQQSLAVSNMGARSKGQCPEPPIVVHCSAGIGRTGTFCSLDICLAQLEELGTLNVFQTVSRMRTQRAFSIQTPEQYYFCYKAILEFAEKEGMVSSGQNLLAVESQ
rabbit Imidazoline 2 Central (I2C), CKB (gene 100009085), sequence (P00567 whole entry, looked up): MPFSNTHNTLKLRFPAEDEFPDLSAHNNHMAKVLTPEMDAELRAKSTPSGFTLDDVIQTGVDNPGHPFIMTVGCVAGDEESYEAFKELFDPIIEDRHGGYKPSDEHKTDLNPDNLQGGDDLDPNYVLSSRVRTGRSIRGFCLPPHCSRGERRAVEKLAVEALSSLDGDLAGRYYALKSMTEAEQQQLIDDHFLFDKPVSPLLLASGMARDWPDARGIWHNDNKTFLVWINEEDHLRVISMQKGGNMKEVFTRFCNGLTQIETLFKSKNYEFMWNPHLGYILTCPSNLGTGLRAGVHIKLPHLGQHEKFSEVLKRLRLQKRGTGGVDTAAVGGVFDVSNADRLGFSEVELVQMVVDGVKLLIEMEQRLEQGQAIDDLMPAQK
bovine Dopamine Receptor (DR), Non-selective Binding, DRD1 (gene 281125), sequence (Q95136 whole entry, looked up): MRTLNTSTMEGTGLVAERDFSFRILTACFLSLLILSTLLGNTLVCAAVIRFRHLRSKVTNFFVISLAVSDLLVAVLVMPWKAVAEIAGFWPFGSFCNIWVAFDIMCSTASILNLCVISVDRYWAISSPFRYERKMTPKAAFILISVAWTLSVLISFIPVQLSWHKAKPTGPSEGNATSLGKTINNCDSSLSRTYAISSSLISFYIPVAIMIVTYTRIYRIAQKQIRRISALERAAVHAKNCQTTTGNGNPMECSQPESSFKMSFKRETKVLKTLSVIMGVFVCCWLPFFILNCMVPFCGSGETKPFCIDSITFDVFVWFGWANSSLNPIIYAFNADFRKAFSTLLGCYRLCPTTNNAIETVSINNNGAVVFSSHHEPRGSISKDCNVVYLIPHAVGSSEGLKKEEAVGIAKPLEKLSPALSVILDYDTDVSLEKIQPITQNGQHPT
human Vascular Endothelial Growth Factor Receptor 1 (VEGFR1), FLT1 (gene 2321), sequence (P17948 whole entry, looked up): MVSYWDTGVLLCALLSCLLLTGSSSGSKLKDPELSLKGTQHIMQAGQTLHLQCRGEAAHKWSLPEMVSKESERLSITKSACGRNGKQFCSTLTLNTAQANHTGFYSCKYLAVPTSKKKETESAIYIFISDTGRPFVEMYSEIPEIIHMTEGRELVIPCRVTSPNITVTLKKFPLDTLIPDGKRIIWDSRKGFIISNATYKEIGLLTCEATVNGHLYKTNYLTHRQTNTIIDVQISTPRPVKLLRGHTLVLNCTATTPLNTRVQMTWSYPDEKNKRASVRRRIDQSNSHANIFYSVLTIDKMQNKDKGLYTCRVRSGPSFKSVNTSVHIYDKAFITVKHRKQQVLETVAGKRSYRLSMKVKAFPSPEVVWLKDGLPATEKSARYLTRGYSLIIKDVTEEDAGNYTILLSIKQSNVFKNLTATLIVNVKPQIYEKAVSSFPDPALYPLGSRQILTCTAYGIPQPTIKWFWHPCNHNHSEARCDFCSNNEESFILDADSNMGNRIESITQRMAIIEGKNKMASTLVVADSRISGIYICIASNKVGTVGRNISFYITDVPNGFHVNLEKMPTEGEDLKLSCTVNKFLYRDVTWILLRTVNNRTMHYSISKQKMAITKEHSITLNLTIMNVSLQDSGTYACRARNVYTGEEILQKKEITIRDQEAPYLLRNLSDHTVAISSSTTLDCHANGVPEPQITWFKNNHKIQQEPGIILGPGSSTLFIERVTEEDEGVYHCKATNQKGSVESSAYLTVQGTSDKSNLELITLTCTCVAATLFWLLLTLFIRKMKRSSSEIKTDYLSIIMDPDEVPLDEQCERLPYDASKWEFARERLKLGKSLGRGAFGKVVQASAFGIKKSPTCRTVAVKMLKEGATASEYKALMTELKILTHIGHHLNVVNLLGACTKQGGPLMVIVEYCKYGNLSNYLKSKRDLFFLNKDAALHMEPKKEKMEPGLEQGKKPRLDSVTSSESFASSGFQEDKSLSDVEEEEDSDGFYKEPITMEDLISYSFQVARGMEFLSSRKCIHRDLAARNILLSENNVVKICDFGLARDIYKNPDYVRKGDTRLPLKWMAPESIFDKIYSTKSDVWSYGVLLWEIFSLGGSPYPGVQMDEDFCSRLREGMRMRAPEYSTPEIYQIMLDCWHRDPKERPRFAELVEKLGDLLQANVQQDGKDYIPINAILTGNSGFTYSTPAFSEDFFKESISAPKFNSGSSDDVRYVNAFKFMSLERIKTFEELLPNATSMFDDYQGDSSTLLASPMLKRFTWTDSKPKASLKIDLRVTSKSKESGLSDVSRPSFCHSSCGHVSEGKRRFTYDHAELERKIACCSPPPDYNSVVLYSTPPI
sheep Cyclooxygenase-2 (Cox2), PTGS2 (gene 443460), sequence (P79208 whole entry, looked up): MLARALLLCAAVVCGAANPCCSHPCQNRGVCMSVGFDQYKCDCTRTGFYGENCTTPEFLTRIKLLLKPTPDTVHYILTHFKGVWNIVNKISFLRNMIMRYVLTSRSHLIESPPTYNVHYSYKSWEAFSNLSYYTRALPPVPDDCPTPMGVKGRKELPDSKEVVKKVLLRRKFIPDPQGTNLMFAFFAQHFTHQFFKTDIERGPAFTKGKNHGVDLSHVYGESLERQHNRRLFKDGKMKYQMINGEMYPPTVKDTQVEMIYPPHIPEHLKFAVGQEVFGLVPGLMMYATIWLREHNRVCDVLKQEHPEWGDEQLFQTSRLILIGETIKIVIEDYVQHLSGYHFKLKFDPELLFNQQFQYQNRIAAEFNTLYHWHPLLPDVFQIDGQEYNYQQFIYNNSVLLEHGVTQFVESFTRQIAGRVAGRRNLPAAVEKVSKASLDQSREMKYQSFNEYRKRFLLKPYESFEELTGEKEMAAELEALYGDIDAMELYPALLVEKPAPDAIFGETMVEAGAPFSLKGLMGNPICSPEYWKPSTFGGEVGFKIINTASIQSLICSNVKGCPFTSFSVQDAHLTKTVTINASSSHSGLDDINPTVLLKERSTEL

## CN(Cc1cnc2nc(N)nc(N)c2n1)c1ccc(C(=O)N[C@@H](CCC(=O)O)C(=O)O)cc1
[1]
  AC50: 1.98 µM (active)

## OCC(CO)(CBr)CBr
[2]
  outcome: inactive
[3]
  AC50: 16.7 µM (active)

## CC1=NN(c2ccccc2)C(=O)C1
[1]
  AC50: 28.2 µM (active)

## CCCCCCCCCCCCCCCCCC[N+](C)(C)Cc1ccccc1
[4]
  outcome: inactive
[1]
  outcome: inactive

## CN(C)CCOC(c1ccccc1)c1ccccc1
[5]
  AC50: 8.46 µM (active)
[6]
  AC50: 5.83 µM (active)
